KB-V1 MDR tox = KB-V1 MDR subline cytotoxicity | KB-V1 MDR cells viability, CellTiter-Glo, 72 h | Potency, µM (titrated, usually from 46.1 µM), usual class: cytotoxic | 3.4% of 400,000 active; further: potency means the concentration at half of the fitted maximal effect; on the % scale 0 is the no-effect control and ±100 the full control effect; nearly all actives have a fitted effect of over 60% in size
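Drug-selected KB-V1 cells, grown in DMEM lacking phenol red with 10% FBS, receive compound titrations; after three days at 37 degrees C, surviving cell ATP is quantified by CellTiter-Glo luminescence and responses normalized and curve-fitted.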
KB-3-1 cytotox = kills parental KB-3-1 adenocarcinoma cells. KB-3-1 viability, CellTiter-Glo ATP luminescence, 72 h. Potency, µM (doses to about 46.1 µM), most hits filed as cytotoxic. 1.4% of 400,000 active. AID 1347075; further: potency means the concentration at half of the fitted maximal effect; on the % scale 0 is the no-effect control and ±100 the full control effect; nearly all actives have a fitted effect of over 60% in size
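Here the drug-naive KB-3-1 line serves as comparator for MDR sub-line selectivity; cells received compound titrations, 72 h at 37 °C, then CellTiter-Glo readout.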
SW480 rerep = DNA re-replication induction in SW480 cells; 1.8% of 340,000 active; SW480 DNA re-replication, Hoechst DNA content imaging, 48 h; AID 624297; Potency, µM (doses to about 46.1 µM), for the others: top-dose re-replication activation, usual class: activators; further: potency means the concentration at half of the fitted maximal effect; % of control where 0% means no effect; nearly all actives have a fitted effect of over 55% in size
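Readout is total intensity of Hoechst-stained nuclei, excited at 405 nm and collected at 500-530 nm. Compound treatment lasted 48 hr at 37 C in 5% CO2 before staining.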
MCF10A rereplic = DNA re-replication induction in MCF 10a cells; MCF 10A DNA re-replication, Hoechst nuclear intensity, 48 h; Potency, µM (series often up to 46.1 µM), for inactives: at the highest dose activity, positive = re-replication, usual class: activators; 2.9% of 350,000 active; further: potency means the concentration at half of the fitted maximal effect; % of control where 0% means no effect; nearly all actives have a fitted effect of over 50% in size
IL1B secr inh = inhibitors of inflammasome signaling (IL-1 beta secretion); THP-1 LPS/ATP IL-1B secretion, AlphaLISA, 16 h; hits give low values; activity change, % at 57.5 µM; 4.7% of 360,000 active; in the data active means activity change below about -50%; inconclusive means mostly about -30% to -49%; further: on the % scale 0 is the no-effect control and ±100 the full control effect
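Secreted IL-1B measured by AlphaLISA bead assay after 16 h compound exposure of THP-1 cells; compounds (final up to 57.5 uM) added 1 h before LPS (250 ng/mL) and ATP (1.25 mM) stimulation; lower signal means less secretion.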
An asterisk follows results filed as active; ! = repeats disagree; [ ] = remark or other dose. This is a sample that favours compounds with a hit; in the whole collection about 9.9% have one here. Unless noted, the call rests on the fitted dose curve; in most records, active means well fitted curve in the direction sought with a large enough effect; inconclusive means small, poorly fitted or top-dose-only effect, or another doubt; inactive means no such curve, though single readings can be large; an effect the other way counts as inactive or inconclusive.

Screening O=C(c1cccc(C(F)(F)F)c1)N1CCN(CCc2ccccc2)CC1 returned KB-V1 MDR tox inactive, KB-3-1 cytotox inactive, SW480 rerep inconclusive, MCF10A rereplic 4.3% and IL1B secr inh -9.8.
`O=C(Nc1ccc(Br)cn1)c1ccc(Br)s1` gave KB-V1 MDR tox 23.1µM*, KB-3-1 cytotox inconclusive, SW480 rerep 8.2µM*, MCF10A rereplic 18.4µM* and IL1B secr inh 16.8.
For Cc1cc(NS(=O)(=O)c2ccc(NC(=O)COc3ccc(Br)cc3)cc2)nc(C)n1 the results were KB-V1 MDR tox inconclusive, KB-3-1 cytotox inconclusive, SW480 rerep inconclusive, MCF10A rereplic 18.4µM* and IL1B secr inh 23.6.
For Cc1cccn2cc(CSc3ccccc3N)nc12 the results were KB-V1 MDR tox 13µM*, KB-3-1 cytotox inactive, SW480 rerep 2.1%, MCF10A rereplic 2.6% and IL1B secr inh 1.8.
`COc1ccc(CCNC(=O)c2c(O)nc3c(C)cccn3c2=O)cc1` gave KB-V1 MDR tox inconclusive and KB-3-1 cytotox inactive.
Cc1cccc(OCCSc2nncn2C)c1 was read as KB-V1 MDR tox inactive, KB-3-1 cytotox inactive, SW480 rerep -1.1%, MCF10A rereplic -0.4% and IL1B secr inh 11.3.
Screening O=C(/C=C/c1ccco1)NC(=S)Nc1cccc(-c2nc3ccccc3s2)c1 returned KB-V1 MDR tox 6.51µM*, KB-3-1 cytotox 8.2µM*, SW480 rerep inconclusive, MCF10A rereplic 5.8µM* and IL1B secr inh 33.7.
`OCC(O)CNC(=S)NC1CCCCC1` (stereo unspecified) gave KB-V1 MDR tox inactive, KB-3-1 cytotox inactive, SW480 rerep -0.7%, MCF10A rereplic -1.2% and IL1B secr inh 10.1.
For CCCc1cc(=O)oc2cc(OC(C)C(=O)NC3CC(C)(C)NC(C)(C)C3)ccc12 (stereo unspecified) the results were KB-V1 MDR tox inconclusive, KB-3-1 cytotox inactive, SW480 rerep -1.3%, MCF10A rereplic 17.2% and IL1B secr inh -5.6.
`CCN(CC)CCCN=Cc1c(-c2ccccc2)[nH]n(-c2nc3ccccc3s2)c1=O` gave KB-V1 MDR tox inactive, KB-3-1 cytotox inactive, SW480 rerep 0.0%, MCF10A rereplic -0.3% and IL1B secr inh -28.0.
`CCOC(=O)/C=C/C(=O)Nc1ccc(S(=O)(=O)N2CCCCCC2)cc1` gave KB-V1 MDR tox inactive, KB-3-1 cytotox inactive, SW480 rerep 0.6%, MCF10A rereplic inconclusive and IL1B secr inh -88.4*.
O=S1(=O)N=C(Sc2cccc3cccnc23)c2ccccc21 was read as KB-V1 MDR tox inconclusive and KB-3-1 cytotox 9.2µM*.
For COc1ccc(NC(=O)c2c(C)noc2C(C)C)cc1S(=O)(=O)N1CCCCC1 the results were SW480 rerep 2.3%, MCF10A rereplic 7.7% and IL1B secr inh 6.8.
For CCCCNC(=O)c1cc2c(=O)n3cccc(C)c3nc2n(Cc2ccccc2)c1=N the results were KB-V1 MDR tox inactive, KB-3-1 cytotox inactive, SW480 rerep -2.6%, MCF10A rereplic 16.7% and IL1B secr inh 3.6.
For CCn1cc(C(=O)OCC(=O)c2cc(C)n(-c3cccc(C(F)(F)F)c3)c2C)c(=O)c2ccc(C)nc21 the results were KB-V1 MDR tox 23.1µM*, KB-3-1 cytotox inactive, SW480 rerep -52.6%, MCF10A rereplic 11.9% and IL1B secr inh -66.0*.
Nc1ccccc1SCc1cn2ccccc2n1 was read as KB-V1 MDR tox inactive, KB-3-1 cytotox inactive, SW480 rerep -693.2%, MCF10A rereplic inconclusive and IL1B secr inh -6.3.
CC(C)C(C(=O)OCC(=O)c1cccc([N+](=O)[O-])c1)N1C(=O)[C@@H]2[C@H]3CC[C@H](C3)[C@@H]2C1=O (stereo partly specified) was read as KB-V1 MDR tox 20.6µM*, KB-3-1 cytotox inactive, SW480 rerep -20.4%, MCF10A rereplic -71.9% and IL1B secr inh 30.8.
For CCn1c(NCc2ccccn2)nc2c1c(=O)n(C)c(=O)n2C the results were KB-V1 MDR tox inactive, KB-3-1 cytotox inactive, SW480 rerep -4.3%, MCF10A rereplic -1.5% and IL1B secr inh -2.7.
CCCCSCCCNC(=O)Nc1ccc(CC)cc1 was read as KB-V1 MDR tox inactive, KB-3-1 cytotox inactive, SW480 rerep -9.1%, MCF10A rereplic 14.3% and IL1B secr inh -74.6*.
CCOc1ccc(NC(=O)CSc2ccc(-c3ccccn3)nn2)cc1 was read as KB-V1 MDR tox 2.91µM*, KB-3-1 cytotox inactive, SW480 rerep -3.9%, MCF10A rereplic -3.9% and IL1B secr inh 40.8.
Screening O=C(COc1ccc(Cl)cc1)NCCc1csc(-c2ccc(F)cc2)n1 returned KB-V1 MDR tox inactive and KB-3-1 cytotox inactive.
For CCN(C(=O)c1ccco1)c1nc(CC(=O)Nc2ccc(Cl)cc2)cs1 the results were KB-V1 MDR tox 16.4µM*, KB-3-1 cytotox inactive, SW480 rerep 11.6µM*, MCF10A rereplic 11.6µM* and IL1B secr inh -9.7.
Screening Cc1nn(CC(=O)NC2CCC(C)CC2)c(C)c1[N+](=O)[O-] (stereo unspecified) returned KB-V1 MDR tox inactive, KB-3-1 cytotox inactive, SW480 rerep -8.5%, MCF10A rereplic -2.3% and IL1B secr inh -11.0.
For CCOC(=O)C1C(=O)C=C(c2ccccc2)CC1c1ccccc1 (stereo unspecified) the results were KB-V1 MDR tox inconclusive, KB-3-1 cytotox inactive, SW480 rerep -6.3%, MCF10A rereplic inconclusive and IL1B secr inh inconclusive.
`CC(=O)OC1COC(n2c(O)c(N=NC(N)=S)c3ccccc32)C(OC(C)=O)C1OC(C)=O` (stereo unspecified) gave KB-V1 MDR tox inconclusive, KB-3-1 cytotox inactive, SW480 rerep inconclusive, MCF10A rereplic 0.651µM* and IL1B secr inh 6.8.
For CCCNC(=O)C1(C)CCCN(C(=O)c2cc3ccccc3s2)C1 (stereo unspecified) the results were KB-V1 MDR tox inactive, KB-3-1 cytotox inactive and IL1B secr inh -1.7.
For O=C(O)C1CCCC2CN3CCc4c([nH]c5ccccc45)C3C(O)C21 (stereo unspecified) the results were KB-V1 MDR tox inconclusive, KB-3-1 cytotox inactive, SW480 rerep 0.6%, MCF10A rereplic -1.0% and IL1B secr inh 20.8.
For O=C(CN(C(=O)c1csnn1)c1ccccc1)NCCc1ccccc1 the results were KB-V1 MDR tox inactive, KB-3-1 cytotox inactive, SW480 rerep -2.9%, MCF10A rereplic inconclusive and IL1B secr inh -3.5.
For COC(=O)c1ccc(OC(C)C(=O)c2ccc(C)cc2)cc1 (stereo unspecified) the results were KB-V1 MDR tox inactive, KB-3-1 cytotox inactive, SW480 rerep -0.8%, MCF10A rereplic 5.4% and IL1B secr inh 3.5.
